Screens: PubChem BioAssay, Center for Chemical Genomics, University of Michigan
An excerpt weighted towards active compounds, which were near 0.93% of everything screened.
CDC25B-CDK2 inh: human CDC25B-CDK2/CyclinA binding inhibition; P30305+P24941; HTRF CDC25B-CDK2/CyclinA binding, anti-His/anti-Flag; hits give high values; z-score (no concentration beside the values); 0.72% of 94,000 active; in the data active = z-score above about 3.2
TAR Tat displ: HIV-1 TAR-Tat binding disruption; z-score (concentration not given with the values); HIV-1 TAR RNA, Tat peptide displacement FRET; hits give high values; 0.6% of 100,000 active; AID 1259389; active = z-score of 3 or more in at least 2 runs
* marks the source's active call; other numbers are inactive results; · = no result shown.

SMILES	CDC25B-CDK2 inh	TAR Tat displ
Cc1ccc(OCc2cc(=O)n3nc(C)sc3n2)c(C)c1	-1.7	-0.78
CC1CN(C(=O)Nc2ccc(Cl)cc2)c2ccccc2O1 (configuration not stated)	·	3.9*
Cc1cc(C)n(-c2nc3c(c(=O)n2CC(N)=O)CCCC3)n1	·	12*
CC(C)Cc1nnc2sc(NC(=O)c3ccco3)nn12	-0.44	11*
CC(C)Nc1cc(N2CCCCC2)c2noc3c2c1C(=O)c1ccccc1-3	-1.2	0.79
O=C(Nc1nn2c(-c3ccco3)nnc2s1)c1ccc(F)cc1	-1.7	0.03
COc1ccccc1/C=C/c1nc(C#N)c(N2CCNCC2)o1	9.6*	-0.52
COCCCNc1nc2c(S(=O)(=O)c3ccc(Cl)cc3)nnn2c2ccsc12	·	2.8
CCc1nn(CC(=O)N2CCCC2)c(=O)c2cc3ccccc3n12	-2.9	0.55
CC1Cc2cc(S(=O)(=O)NCCC3=CCCCC3)ccc2N1C(=O)C1CC1 (configuration not stated)	·	0.61
O=C1/C(=C\c2ccc(O)c(O)c2)Oc2c1ccc(O[C@@H]1O[C@H](CO)[C@@H](O)[C@H](O)[C@H]1O)c2O	·	16*
Cc1cc(Cl)ccc1OCc1nc(-c2ccc(S(=O)(=O)N3CCOCC3)cc2)no1	·	1.7
CC1CCCC(NC(=O)C2(C)Cn3c(cc4occc43)C(=O)N2Cc2ccco2)C1C (configuration not stated)	·	4.2
CCOC(=O)c1sc(=S)n(-c2ccc(C)cc2)c1N	·	1.4
CC(=O)N1N=C(CSc2nc(C)cc(C)n2)OC1/C(C)=C/c1ccccc1 (configuration not stated)	·	4.2*
COC(=O)c1cnn2c(C(F)(F)F)cc(-c3cccs3)nc12	·	3
Cn1c(=O)c(C(=O)O)nc2ccccc21	-1.8	0.87
CCCn1c(C)ccc(-c2noc(CCCC(=O)NCc3ccco3)n2)c1=O	-0.03	-0.33
COc1ccc2c(c1)Cc1sc(NC(=O)c3ccc(Br)cc3)nc1-2	18*	-1.7
Oc1ccc2ccccc2c1C1Nc2cccc3cccc(c23)N1	-1	15*
CCOCCCNC(=O)c1cccn2c(=O)c3c4c(sc3nc12)CCCC4	·	0.51
CCN1CCN(C(=O)c2c(C)oc3c2cc(OC(C)=O)c2ccccc23)CC1	7.7*	-2.3
COc1ccc(NC(=O)CSc2nc3c(c(=O)n2C)SCC3)cc1	-1.4	0.32
O=c1c2c(-c3ccc(Cl)cc3)noc2ncn1Cc1cccc(Cl)c1	·	1.1
CCOc1cc(C2CC(=O)N3CN(c4ccc(CC)cc4)CSC3=C2C#N)ccc1O (configuration not stated)	1.2	24*
SMILES	CDC25B-CDK2 inh	TAR Tat displ
CC(=O)C[n+]1cccc2cccc(O)c21	2.2	·
COc1ccc2c(c1)CC(C(=O)Nc1cc(F)ccc1F)CO2 (configuration not stated)	·	-0.09
CCCC1=NN(C(=O)c2ccc(C)cc2)C(O)(C(F)(F)F)C1 (configuration not stated)	-0.86	·
O=C1C2=C(NC3=C(C(=O)c4ccccc43)C23C(=O)Nc2ccccc23)c2ccccc21	12*	·
CC(=O)Nc1c2n(c3ccc(F)cc13)CC(C)(C(=O)NC1CCCCC1)N(CCC(C)C)C2=O (configuration not stated)	·	1.5
COc1ccc(NC(=O)NC(C)c2c(-n3cccc3)sc3c2CCCC3)cc1OC (configuration not stated)	11*	0.45
O=c1cccc2ccc(O)c(O)c2c1O	·	25*
O=C(Cn1nc2c(cc1=O)CCCC2)Nc1ccc2c(c1)OCO2	·	6.2*
COc1ccc(OC)c(C2CC(=O)N3CN(c4ccc(Br)cc4)CSC3=C2C#N)c1 (configuration not stated)	4.5*	-0.7
Cc1ccc(-c2n[nH]c3c2cnc2cc4c(cc23)OCCO4)cc1	·	-0.73
Cc1cc(-n2c(N)c(C(N)=O)sc2=S)ccc1Cl	-2.1	1.9
CCOC(=O)c1c(C)oc2nc(C)nc(Nc3ccc(OCC)cc3)c12	·	0.53
c1csc(-c2nn3cnnc3s2)c1	-0.82	0.39
CCN(CC)C(=O)Cn1c(=O)c2ccccc2n2c(=S)sc(-c3ccccc3)c12	0.25	1.5
O=C(c1cc(-c2ccc(Cl)s2)nc2ccccc12)N1CCN(C/C=C/c2ccccc2)CC1	-3.3	·
CC(=O)OCC1=C(C(=O)O)N2C(=O)C(NC(=O)C3CCCCC3)C2SC1 (configuration not stated)	-0.7	-0.45
CC(=O)N1CCc2cc(S(=O)(=O)CCC(=O)N3CC(C)CC(C)C3)ccc21 (configuration not stated)	-1.5	·
CCCn1c(CCNC(=O)CCC(C)O)nc2ccccc21 (configuration not stated)	-0.28	-0.46
O=C(Nc1c2c(nn1-c1cccc(Cl)c1)CS(=O)C2)c1ccco1 (configuration not stated)	-0.25	·
O=C(Nc1ccc2nc3c4ccccc4c4ccccc4c3nc2c1)N(CCO)c1ccccc1	-2	·
O=C(O)c1cc(-c2ccc(O)cc2)nc2ccc(Br)cc12	-1.1	·
CCN1CCN(c2cc(NCC(=O)O)c3c4c(onc24)-c2ccccc2C3=O)CC1	0.53	0.3
O=c1c(O)cccc2cc(O)c(O)c(O)c12	·	30*
CCN(CC)C(=O)c1sc(NC(=O)c2cc(-c3ccc(C)o3)nc3ccccc23)c(C(N)=O)c1C	0.85	8.5*
CC1CCN(c2cc(NC(C)C)c3c4c(onc24)-c2ccccc2C3=O)CC1	-0.91	2.3
SMILES	CDC25B-CDK2 inh	TAR Tat displ
O=C1c2ccccc2C(=O)N1c1cccc(-c2csc(Nc3cccc4ccccc34)n2)c1	19*	·
CSc1ccc(CNC(=O)c2ccc3c(c2)nc2n3CCOC2)cc1	·	0.74
CCOC(=O)c1c(NC(=O)COc2ccc(Br)cc2)sc(C)c1C	-2.1	2.7
COc1ccc(-c2ccc3c(n2)sc2c(O)cc(=O)[nH]c23)cc1OC	-0.51	5.1
COC(=O)C1=C(C(=O)OC)SC(=C2C(=S)C(C)(C)Nc3ccc(C)cc32)S1	18*	1.6
CCCc1ccc(-c2ccc(C(N)=O)cc2)cc1	-1.1	·
COc1cc(-c2nc(-c3ccccc3)c(-c3ccccc3)[nH]2)ccc1O	-0.82	·
Cc1ccc(C)c(S(=O)(=O)c2cn(C)c3cc(N4CCOCC4)c(F)cc3c2=O)c1	·	-0.35
COc1ccc(Br)cc1C1CC(=O)N2CN(c3ccccc3OC)CSC2=C1C#N (configuration not stated)	6.2*	0.32
Cc1ccc2cc(NC(=O)C3CC(=O)N(Cc4ccc(F)cc4)C3)ccc2n1 (configuration not stated)	6.6*	·
CC1CN(C(=O)Nc2ccc(F)cc2)c2cc(Cl)ccc2O1 (configuration not stated)	-2.6	0.53
CCC(=O)Nc1nc2c(s1)CC(C(C)(C)C)CC2 (configuration not stated)	1.5	0.69
O=C(Cn1c(SCCOc2ccccc2Cl)nc2ccccc21)NC1CC1	0.15	-0.01
O=C(Nc1sc2c(c1C(=O)NCc1ccco1)CCC2)c1csnn1	-0.63	9.3*
COc1ccccc1-c1noc(C(C)NS(=O)(=O)c2ccc(Br)cc2)n1 (configuration not stated)	1.2	1
CCc1nc(-c2csc(S(=O)(=O)N3CCC(C(=O)N4CCc5ccccc5C4)CC3)c2)no1	·	1.3
COc1ccc(O)c(-c2nc3c(c(=O)[nH]2)Cc2c(CO)cnc(C)c2O3)c1	2	11*
COc1ccc(Br)cc1C1CC(=O)N2CN(c3ccc(F)cc3)CSC2=C1C#N (configuration not stated)	4.4*	-4
COc1ccc(-n2nnc(-c3nc(-c4ccccc4F)no3)c2N)cc1Cl	·	0.15
O=C(O)c1cc(-c2ccc(O)c(O)c2)nc2n[nH]c(-c3ccccc3)c12	-0.65	19*
CCCCN(CC)CCNC(=O)c1nn(C)c2c1CS(=O)(=O)c1ccccc1-2	0.55	0.79
